Assay outcomes: PubChem, National Center for Advancing Translational Sciences (NCATS)
In the library only some 1.2% were active in any assay of this set; here they are far more common.
uPA surface inh = blocks generation of uPA at the cell surface; cell surface uPA generation assay, qHTS; Potency, µM (highest dose often 38.3 µM), usual class: inhibitors; 0.31% of 330,000 active; active = well fitted inhibition curve with a large enough effect; inconclusive = small, poorly fitted or top-dose-only effect; inactive = no such curve, though single readings can be large or run the other way; tested in mouse RAW 264.7 cells; also: nearly all actives have a fitted effect of over 55% in size
MmCpn inh = M. maripaludis TRiC chaperonin inhibition; 0.031% of 330,000 active; purified Mm-Cpn ATPase, ADP Transcreener TR-FRET; Potency, µM (titrated, usually from 76.9 µM), hits mostly inhibitors; active = well fitted inhibition curve with a large enough effect; inconclusive = small, poorly fitted or top-dose-only effect; also: nearly all actives have a fitted effect of over 80% in size
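Measured: ADP formation by purified Mm-CPN. Conditions: 25 nM protein, 10 uM ATP, Tris pH 7.4 with Mg2+, K+ and DTT, 37°C for 30 min. Detection: Transcreener HTRF after 30 min at room temperature.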
TSHR antag = antagonists of human thyroid stimulating hormone receptor; 0.2% of 330,000 active; TSHR-expressing cells, TSH-stimulated cAMP HTRF, 2 h; stronger effect = lower value; activity change, negative = inhibition, % at 11.5 µM; P16473;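 active = activity change below a set negative limit, meaning inhibition stronger than a set level, cut at about -70% in these data; inconclusive = activity change between two set negative limits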
Target sequence (P16473 whole entry, looked up): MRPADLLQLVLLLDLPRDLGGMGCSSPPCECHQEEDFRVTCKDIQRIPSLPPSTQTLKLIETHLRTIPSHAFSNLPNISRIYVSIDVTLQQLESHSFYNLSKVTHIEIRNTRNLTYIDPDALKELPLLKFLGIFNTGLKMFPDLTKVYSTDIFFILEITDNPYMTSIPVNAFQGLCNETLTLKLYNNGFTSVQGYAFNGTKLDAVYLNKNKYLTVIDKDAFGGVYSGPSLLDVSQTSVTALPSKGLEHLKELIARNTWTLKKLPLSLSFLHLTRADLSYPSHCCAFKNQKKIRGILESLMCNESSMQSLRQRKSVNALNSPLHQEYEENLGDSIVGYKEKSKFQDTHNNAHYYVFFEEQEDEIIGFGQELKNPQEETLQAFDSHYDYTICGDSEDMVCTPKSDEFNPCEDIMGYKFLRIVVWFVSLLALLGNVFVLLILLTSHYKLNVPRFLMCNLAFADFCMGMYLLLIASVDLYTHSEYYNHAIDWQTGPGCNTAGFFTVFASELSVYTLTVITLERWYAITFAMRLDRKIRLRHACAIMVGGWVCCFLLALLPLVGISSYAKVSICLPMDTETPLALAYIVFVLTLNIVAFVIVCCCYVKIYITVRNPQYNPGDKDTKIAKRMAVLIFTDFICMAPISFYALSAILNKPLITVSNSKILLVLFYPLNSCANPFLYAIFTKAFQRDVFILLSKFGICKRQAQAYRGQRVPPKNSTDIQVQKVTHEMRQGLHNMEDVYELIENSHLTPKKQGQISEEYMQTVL
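Competitive HTRF cAMP read-out (cryptate anti-cAMP antibody, cAMP-d2; 30 min, room temperature) in freshly harvested TSHR cells. Compounds added before TSH at EC80 (4nM final), followed by 2 hours' incubation at 37 deg C.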
CCT chaperon mod = modulators of cytosolic chaperonin (CCT/TRiC) activity | purified chaperonin ATPase assay, HTRF ADP detection, 30 min | activity change, % (concentration not given with the values), hits read low | 0.3% of 360,000 active; in the data active = activity change below about -30%
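We incubate TRiC, 40 or 20 nM final, with library compounds at 76 uM and 10 uM ATP for 30 min at 37 °C. ADP formed is detected with Transcreener HTRF reagents after 30 min at room temperature.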
gsp antagonist = gsp mutant antagonism | gsp-mutant cells, cAMP HTRF, 30 min | Potency, µM (highest dose often 76.9 µM), hits mostly inhibitors | 0.4% of 340,000 active | AID 624288; calls by dose curve; cell line not stated here;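 also: intracellular cAMP measured with PDE inhibitor Ro 20-1724 present during compound exposure; nearly all actives have a fitted effect of over 65% in size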
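Cells in G418 medium, seeded 16-24 h, 37C; buffer exchange to DPBS + 1 mM CaCl2, 0.5 mM MgCl2, 0.05% BSA; cpds in DMSO + […] (300 uM stock), 30 min 37C; HTRF cAMP detection.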
gsp agonist = gsp mutant agonism; 0.13% of 340,000 active; Potency, µM (series often up to 76.9 µM), actives largely listed as activators; gsp mutant cells, cAMP HTRF, 30 min; active = well fitted activation curve with a large enough effect; inconclusive = small, poorly fitted or top-dose-only effect, or another doubt; inactive = no such curve, though single readings can be large or run the other way; cell line not stated here;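 also: phosphodiesterase inhibitor Ro 20-1724 added with compounds to block cAMP breakdown; nearly all actives have a fitted effect of over 60% in size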
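Cells in DMEM/10% FBS with G418 were pretreated with compounds in DMSO plus […] (300 uM stock) for 30 min at 37C. cAMP was measured by HTRF (cAMP-d2 plus anti-cAMP antibody-K) after 30 min at room temperature.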
Each line names hits and unclear results; the compound was inactive in the other large screens.

CCC(Cc1ccccc1)NC(=O)Cn1cccc1C(=O)c1ccccc1 (centres undefined)	CCT chaperon mod -42.2
CSCC(=O)N1CCCC(CNC(=O)c2ccccc2Cl)C1 (centres undefined)	gsp agonist inconclusive
COc1ccc(C(=O)NC(C)c2ccccc2)cc1Br (centres undefined)	none
Cn1nnnc1Sc1ncnc2scc(-c3ccccc3Br)c12	uPA surface inh inconclusive (no result: CCT chaperon mod, gsp antagonist, gsp agonist)
CC1(C)CC2CC(C)(CN2S(=O)(=O)c2cccc(C(=O)OCC(N)=O)c2)C1 (centres undefined)	none
COC(=O)c1ccc(-n2c(C)cc(C(=O)CCl)c2C)cc1	uPA surface inh 6.3µM
O=C(COC(=O)/C=C/c1ccc(OC(F)F)cc1)NC(=O)NC1CCCCC1	none
O=C(Nc1ccc(Oc2cccc(C(F)(F)F)c2)nc1)c1ccco1	none
COCC(=O)N(c1ccc(C(C)C)cc1)C1C=CS(=O)(=O)C1 (centres undefined)	none
Cc1ccc(NC(=O)CSc2nccc(=O)[nH]2)c(S(=O)(=O)N2CCOCC2)c1	none
COc1ccc([C@H]2CC(=O)C=C(c3ccc(CNC(=O)OC(C)(C)C)cc3)C2)cc1	uPA surface inh inconclusive, gsp antagonist 35.5µM
CCOC(=O)N1CCN(C(=O)CNC(=O)c2ccc(Br)o2)CC1	CCT chaperon mod -53
CCc1ccc(NC(=O)C(C)OC(=O)c2ccc(NS(=O)(=O)c3ccc(C)c([N+](=O)[O-])c3)cc2)cc1 (centres undefined)	gsp antagonist inconclusive
COc1ccc(-n2nc3c(c2NC(=O)c2c(F)cccc2Cl)CS(=O)C3)cc1 (centres undefined)	none
CCOC(=O)C1=C(CC)Nc2ccccc2N=C1NC(=O)c1cc(C)on1	none
OCC[C@@H]1C[C@@H](O)[C@H](O)[C@@]2(CCCO2)O1	uPA surface inh inconclusive (no result: MmCpn inh, TSHR antag)
Cc1cccc(/C=C2\Sc3ccc(C(=O)N4CCCCC4)cc3N(C)C2=O)c1	none
CN(C)S(=O)(=O)c1cccc(NC(=S)N/N=C/c2cc(Br)ccc2O)c1	gsp antagonist 50µM
Cc1ccc(SCc2c(C(=O)N/N=C/c3ccoc3)nnn2-c2nonc2N)cc1	gsp antagonist 32µM
O=C(NCc1cccnc1)C1CC(=O)N(c2ccc(Cl)cc2)C1 (centres undefined)	none
CCN(CC)c1ccc(C=NCCNS(=O)(=O)c2ccc(C)cc2)cc1	none
COc1ccc(CN2C(=O)c3cccnc3C2=O)cc1S(=O)(=O)N1CCCC(C)C1 (centres undefined)	MmCpn inh inconclusive, gsp agonist 7.9µM
CCC(C)(C)C1CCc2[nH]nc(C(=O)NC3CCCC3)c2C1 (centres undefined)	gsp agonist inconclusive
O=C(NCc1nc2ccccc2[nH]1)C1=C[C@H](c2ccc(Br)cc2)C[C@H](OCc2ccc(CO)cc2)O1	CCT chaperon mod -49.3 (no result: MmCpn inh)
CSc1ccc(/C=C/C(=O)NC(=O)c2ccccc2O)cc1	uPA surface inh 11µM
Cc1cccc(OCC(=O)NNc2c3ccccc3nc3ccccc23)c1	gsp antagonist 22.4µM (no result: uPA surface inh)
CC1=C(C(=O)N(C)C)CC(CC(=O)NC(c2ccccc2)c2ccccc2)C(=O)N1Cc1ccccc1 (centres undefined)	CCT chaperon mod -48 (no result: uPA surface inh, MmCpn inh, TSHR antag, gsp antagonist)
C=CCn1cc(CN2CCC(C(=O)Nc3ccc(Oc4cccnc4)cc3)CC2)c(C)n1	CCT chaperon mod -31
C=CCN1c2ccccc2[C@]23C[C@@H](C(=O)OC)N(C(=O)c4cc(C)oc4C)C2=NC(C(=O)OC)=C(C(=O)OC)[C@H]13	uPA surface inh 5.6µM
COCCOC(=O)c1[nH]c2c(c1C)C(=O)C(C(=O)OC)C(C)C2 (centres undefined)	uPA surface inh inconclusive, gsp antagonist inconclusive
CC1(C)Cc2c(sc(NC(=O)c3ccc(C(=O)c4ccccc4)cc3)c2C(N)=O)C(C)(C)N1	none
Cc1cc(C(=O)OCc2nnc(-c3ccccc3)o2)c(C)n1-c1ccccc1	CCT chaperon mod -127.5, gsp agonist inconclusive
CCOc1ccc(/C=C2\SC(=O)N(CCNC(=O)C3COc4ccccc4O3)C2=O)cc1OC (centres undefined)	CCT chaperon mod -34.5, gsp antagonist 28.2µM
N#Cc1c(C(F)(F)F)cc(-c2ccc(F)cc2)[nH]c1=O	none
COCCCNCCCCOc1ccc(Br)cc1Cl	none
O=C1C2CCCN2C(c2ccc(F)cc2)N1c1ccc(Cl)cc1 (centres undefined)	uPA surface inh 5.01µM
COc1cc(NC(=O)c2ccc3c(c2)OCO3)ccc1NC(=O)c1ccco1	none
Cc1ccc(C(=O)Nc2nc(=O)n(C(=O)c3ccccc3C)s2)cc1	gsp antagonist 40µM
CC1CCN(CCCNC(=O)CN2C(=O)CSc3ccc(S(=O)(=O)N4CCOCC4)cc32)CC1	TSHR antag -89
FC(F)Oc1ccc(NC(=S)NCc2nc3ccccc3[nH]2)cc1	CCT chaperon mod -37.1
O=C(N/N=C/c1c(O)n(Cc2ccco2)c(=O)[nH]c1=O)c1ccccc1	none
CC(C)(C)c1nnc(N/N=C/c2cc(Br)ccc2O)n(N)c1=O	gsp antagonist 28µM
Cc1ccnc(NC(=O)c2cc3ccccc3o2)c1	uPA surface inh 2µM
C[C@H](CO)N1C[C@H](C)[C@H](CN(C)Cc2ccccc2)Oc2ccc(NC(=O)Nc3ccc(F)cc3)cc2C1=O	uPA surface inh inconclusive (no result: gsp agonist)
COc1ccc(-n2c(NNC(C)=O)nc3sc4c(c3c2=O)CCCC4)cc1	uPA surface inh 7.9µM
Cc1ccc(/C=N/Nc2ccc3ccccc3n2)o1	none
CCOc1ccc(-n2c(C)cc(C(=O)CCl)c2C)cc1	none
CCN(CC)c1nc(N(CC)CC)[nH]c(=O)n1	none (no result: MmCpn inh, TSHR antag)
C[C@H](CO)N1C[C@H](C)[C@H](CN(C)S(=O)(=O)c2ccccc2F)OCc2cnnn2CCCC1=O	none (no result: uPA surface inh, MmCpn inh, TSHR antag, gsp antagonist)
Nc1nnnn1/N=C/c1ccc(N2CCCCC2)c([N+](=O)[O-])c1	none
NC(=O)CSc1nnc(-c2cccc(S(=O)(=O)N3CCCCC3)c2)o1	CCT chaperon mod -57
CC(c1ccco1)N(C(=O)CSc1ccc(Br)cc1)c1ccccn1 (centres undefined)	gsp antagonist 35µM
COc1cc2c(cc1OC)C(c1cccc(Cl)c1Cl)CC(=O)N2 (centres undefined)	none
CCOc1ccc(C(=O)CC(Sc2ccc(C)cc2)C(=O)O)cc1 (centres undefined)	none
Cc1nn(C)cc1/C=N\NC(=O)Cc1ccc([N+](=O)[O-])cc1	none
CCO[C@@H]1OC(C(=O)NCc2nc3ccccc3[nH]2)=C[C@H](C(C)(C)C)[C@H]1CCCO	uPA surface inh inconclusive (no result: MmCpn inh, TSHR antag)
COc1ccc(-c2cc(C3CCN(c4cc(Cl)nc(N)n4)CC3)[nH]n2)cc1	gsp antagonist inconclusive (no result: uPA surface inh)
